“And” between values parts separate entries of the source, which are not always exact repeats. Identical values can stand only once. Out of some 200,000 compounds screened, about 4,500 (2.2%) were called active. Roughly 12% stayed inconclusive and do not appear here. Calls come from the whole dose curve; as a rule, active = well fitted inhibition curve with a large enough effect; inconclusive = small, poorly fitted or top-dose-only effect, or effect the other way; inactive = flat fitted curve, though single readings scatter. This excerpt belongs to a sample that is enriched for actives.
Potency is the fitted concentration of half-maximal effect.

Sequence of Cruzipain (Trypanosoma cruzi) (P25779 123-467 limits assumed): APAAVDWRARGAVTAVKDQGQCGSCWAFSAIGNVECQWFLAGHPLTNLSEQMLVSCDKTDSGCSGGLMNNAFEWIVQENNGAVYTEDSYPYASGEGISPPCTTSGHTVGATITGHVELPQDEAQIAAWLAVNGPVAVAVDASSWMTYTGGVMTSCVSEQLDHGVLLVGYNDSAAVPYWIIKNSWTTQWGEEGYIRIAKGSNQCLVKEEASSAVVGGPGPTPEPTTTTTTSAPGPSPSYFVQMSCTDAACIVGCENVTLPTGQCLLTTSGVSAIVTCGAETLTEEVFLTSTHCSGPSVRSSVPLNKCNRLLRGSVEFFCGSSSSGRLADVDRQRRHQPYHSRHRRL

The target in this experiment is Cruzipain (Trypanosoma cruzi) (UniProt P25779). Briefly: qHTS Assay for Promiscuous and Specific Inhibitors of Cruzain (without detergent). Note: nearly all actives have a fitted effect of over 40% in size. To be noted: purified cruzain, Z-FR-AMC fluorescence, no detergent. As to the method:
Cruzain is a cysteine protease from the tropical parasite Trypanosoma cruzi. Dual qHTS experiment was performed against the NCGC compound collection in order to 1) identify novel inhibitors of the enzyme and 2) profile the compound collection for promiscuous inhibitors operating via colloidal aggregation (by performing detergent-free and detergent-containing comparison screens). Cruzain was assayed by the use of fluorogenic coumarin-based substrate Z-FR-AMC: proteolytic cleavage releases AMC, whose fluorescence is measured at 360 nm excitation and 450 nm emission. Purified cruzain was supplied by the labs of Prof. James McKerrow and Brian Shoichet, UC San Francisco.
This assay had 0.00005% Triton X-100 concentration. See also releated assay "qHTS Assay for Promiscuous and Specific Inhibitors of Cruzain (with detergent)" with 0.01% Triton X-100.
See following references for additional details:
Assay Provider: Shoichet, Brian; University of California, San Fancisco
Screening Center PI: Austin, C.P.
Screening Center: NIH Chemical Genomics Center [NCGC]
Buffer: 100 mM Sodium Acetate, pH 5.5, 5 mM DTT, Triton X-100 concentration: 0.01%.
Buffer in columns 3 and 4 as negative control (no enzyme).
Substrate solution: 2 uM final concentration of Z-FR-AMC (catalog number I-1160, Bachem) dispensed throughout the plate.
Enzyme: 1.5 nM Cruzain final concentration in columns 1, 2, 5-48. Column 1 is neutral (100% activity). Column 2 contained titration of covalent inhibitor K11777, starting concentration 1 mM, then 1:2 dilution in duplicate).
Three uL of enzyme or buffer were dispensed to 1536-well Greiner black solid bottom plates. Compounds and controls (23 nL) were transferred via Kalypsys PinTool. The plates were incubated for 15 min at room temperature, and then 1 uL of substrate solution was added to start the reaction. The plates were immediately transferred to and read 4 times every 30 seconds for 2 min on ViewLux High-throughput CCD imager (Perkin-Elmer) using 360 nm excitation and 450 nm emission fluorescence protocol. The fluorescence intensity difference between the third and the first time points (time lapse of 60 seconds) was used to compute reaction progress.
A general note: qHTS replaces the single test concentration by a dilution series.
Turning to `COc1ccc(OCCCC(=O)NCCc2ccccc2)cc1`, the max response, negative = inhibition is -1.93% (inactive).

For `O=C(O)Cc1ccc(-c2ccccc2)cc1`, the max response, negative = inhibition is -11.7% (inactive) and 9.66% (inactive). Regarding `Cc1ccc(CNC(=O)c2c(O)nc3c(C)cccn3c2=O)cc1`, the max response, negative = inhibition was -9.77% (inactive). For the molecule `COc1ccccc1N1CCN(C(=O)c2cc(-c3ccc(Cl)c(Cl)c3)on2)CC1`, the Potency was 25.1 µM (active). For the molecule `O=c1cc(-c2ccc(O)c(O)c2)oc2cccc(O)c12`, the max response, negative = inhibition is 0.411% (inactive). On to `COc1ccc(-c2oc3cc(OC)ccc3c2C(=O)c2ccc(C#N)cc2)cc1`, for which the Potency was 12.6 µM (active). `O=S(=O)(c1ccc2nc(N3CCN(c4cccc(Cl)c4)CC3)ccc2c1)N1CCCCC1`: the max response, negative = inhibition was -14.3% (inactive).

For `O=C(NCC1CCCO1)/C(=C\c1ccco1)NC(=O)c1ccccc1` (configuration not stated), the max response, negative = inhibition is -0.97% (inactive).

As to `CCCCN(CC)CCCNC(=O)c1nn(C)c2c1CS(=O)(=O)c1ccccc1-2`, the max response, negative = inhibition is 5.31% (inactive). For the molecule `Cc1ccccc1CNC(=O)c1ccc(NC(=O)N2CCCCc3ccccc32)cc1`, the max response, negative = inhibition was -9.89% (inactive). On the same count and under the same terms, the figure for `Cc1ccccc1NC(=O)Cn1c(=O)n(CC2CCC(C(=O)NCCc3ccccc3)CC2)c(=O)c2ccccc21` (configuration not stated) is 3.54% (inactive); for `CCC(=O)N1c2ccccc2CC1C(=O)N1CCN(c2ccccc2)CC1` (configuration not stated) it is 7.34% (inactive). `Cc1nn(-c2ccccn2)c2c1C(c1ccncc1)C1=C(CC(C)(C)CC1=O)N2` (configuration not stated): the max response, negative = inhibition was -9% (inactive). Same read-out and setting: the figure for `Cc1cccc(-n2ccnc2SCC(=O)Nc2cccc3ccccc23)c1C` is -4.61% (inactive). For the molecule `Cn1cc(/C=C/c2nc3ccccc3c(=O)n2-c2cccc([N+](=O)[O-])c2)c2ccccc21`, the Potency is 10 µM (active). With `Cc1ccc(NC(=O)NC(C)c2c(-n3cccc3)sc(C)c2C)c(C)c1` (configuration not stated), the max response, negative = inhibition is -10.8% (inactive). On to `CCn1c(=O)cc(OCC(=O)Nc2cc(Cl)c(OC)cc2OC)c2ccccc21`, for which the max response, negative = inhibition is 0.57% (inactive). As to `Cc1ccc(NC(=O)Cn2c(=O)n(-c3ccccc3)c(=O)c3c4c(sc32)CCCC4)cc1`, the max response, negative = inhibition was -7.31% (inactive). On the same count and under the same terms, the figure for `CCc1cccc(C)c1NS(=O)(=O)c1c(C)nc2sccn2c1=O` is 1.11% (inactive); for `CC(=O)Nc1ccc(NC(=O)CCCc2nc(-c3ccc(C(C)(C)C)cc3)no2)cc1` it is -10.5% (inactive). For the molecule `O=C(NCc1ccccn1)c1ccc2nc(-c3ccco3)c(-c3ccco3)nc2c1`, the Potency is 25.1 µM (active). `O=C(Nc1ccc2c(c1)CCC2)c1cccc(S(=O)(=O)Nc2ccccc2Cl)c1`: the max response, negative = inhibition was -19.6% (inactive).

Regarding `O=C(NCc1ccccc1)c1ccc2c(c1)nc1n2CCCCC1`, the max response, negative = inhibition is -10.7% (inactive).

Consider `Cc1ccc(NS(=O)(=O)c2ccc3c(c2)CC(=O)N3)cc1Cl`, for which the Potency was 15.8 µM (active). As for `COc1cccc(CNC(=O)c2ccc3c(c2)N(Cc2ccc(C(F)(F)F)cc2)C(=O)c2ccccc2S3)c1OC`, the Potency was 10 µM (active).

For `O=C(Nc1nc2c(s1)CCCC2)c1ccccc1F`, the max response, negative = inhibition is -4.21% (inactive). In the case of `Cc1cc(Cl)ccc1NC(=O)Cc1ccc(NC(=O)N2CCCCc3ccccc32)cc1`, the max response, negative = inhibition was 8.39% (inactive). In the case of `COc1ccccc1CN1CCC(CNC(=O)c2cnn(-c3cccc(Cl)c3)c2C2CCN(C(=O)OC(C)(C)C)CC2)CC1`, the max response, negative = inhibition was 4.5% (inactive). For the molecule `CCOc1ccc(CNC(=O)Cn2cc3c(n2)-c2c(oc(C(=O)N4CCCC4)c2C)CC3)cc1`, the max response, negative = inhibition is 23.3% (inactive).

As for `O=C(CCc1nc2ccccc2c(=O)[nH]1)OCC(=O)c1cccc(Cl)c1`, the max response, negative = inhibition is -3.88% (inactive). Turning to `O=C(COc1ccccc1)NCCc1nc2ccccc2[nH]1`, the Potency is 1 µM (active). For `Cc1nnc(N2CCCC(C(=O)NCCN(C)C)C2)c2nn(-c3ccccc3)c(C)c12` (configuration not stated), the max response, negative = inhibition is -14.7% (inactive). For `Cc1ccc(F)cc1S(=O)(=O)N1CCC(c2nc3ccccc3s2)CC1`, the max response, negative = inhibition was -6.75% (inactive). For the molecule `O=C(NCc1ccc(Cl)cc1)c1ccc2c(c1)nnn2C1CCCC1`, the max response, negative = inhibition is -10.2% (inactive).

In the case of `COc1cc2c(cc1OC)C(COc1ccc(F)cc1)N(C(=O)c1ccccc1F)CC2` (configuration not stated), the max response, negative = inhibition is 28.1% (inactive). Regarding `CCOC(=O)c1c(NC(=S)NC(=O)c2ccco2)sc2c1CCCC2`, the Potency was 12.6 µM (active). Turning to `Cc1cc(C)c(NC(=O)CS(=O)CC(=O)Nc2cccnc2)c(C)c1` (configuration not stated), the max response, negative = inhibition was -6.14% (inactive). The same measure, in the same setting: the value for `CCOC(=O)c1c(NC(=O)c2ccc(Br)o2)sc2c1CCCC2` was -20.9% (inactive).

In the case of `COc1cccc(C(=O)Nc2ccc3oc(-c4ccc5ccccc5c4)nc3c2)c1`, the Potency is 12.6 µM (active). As to `COC(=O)CN(C(=S)Nc1ccc(Cl)cc1)C1CC(=O)N(c2ccc(OC)cc2)C1=O` (configuration not stated), the max response, negative = inhibition was -5.17% (inactive). As for `Cc1ccccc1CN1C(=O)c2ccccc2Sc2ccc(C(=O)NCCCN3CCOCC3)cc21`, the max response, negative = inhibition was -3.52% (inactive).

With `Cc1cccc(N=C2NC(=O)/C(=C/c3cn(C)c4ccccc34)S2)c1`, the Potency was 31.6 µM (active).

Take `CCOc1ccc(NC(=O)CSc2nc3c(c(=O)n2-c2ccccc2OC)SCC3)cc1`: the max response, negative = inhibition is -2.8% (inactive). As for `CCOC(=O)c1cc2c(=O)n3ccccc3nc2n(Cc2ccco2)c1=NC(=O)c1ccc(F)cc1`, the max response, negative = inhibition was -18.9% (inactive). As to `C=CCNc1nnc(C)c2ccccc12`, the max response, negative = inhibition was -10.1% (inactive). On the same count and under the same terms, the figure for `O=C(CSc1nc2ccccc2o1)N1CCN(c2ccccc2)CC1` is -4.7% (inactive); for `COc1ccccc1N1CCN(C(=O)Cn2nnc(-c3cccs3)n2)CC1` it is -5.5% (inactive). For the molecule `CCOC(=O)c1c(-c2cccc(C)c2)csc1NC(=O)c1c(-c2ccccc2)noc1C`, the Potency was 7.94 µM (active). `COc1ccc(C(=O)Nc2cc(C)ccc2NC(=O)COc2ccccc2)cc1`: the max response, negative = inhibition was 2.68% (inactive).

Take `CCCCOc1ccc(NC(=O)c2cc3c(n(-c4ccc(Cl)cc4)c2=O)CCCC3=O)cc1`: the max response, negative = inhibition was 7.21% (inactive). Consider `Cc1cccc(C(=O)OCC(=O)Nc2sc3c(c2C#N)CCC3)c1`, for which the Potency is 25.1 µM (active). In the case of `Oc1ccc(O)c2c(O)cccc12`, the Potency is 12.6 µM (active). With `COc1ccc(-c2c(C)cc3oc(=O)cc(-c4ccccc4)c3c2C)cc1OC`, the max response, negative = inhibition was -25.9% (inactive). On to `O=C(Cn1cc(SCc2ccccc2)c2ccccc21)N1CCCCC1`, for which the max response, negative = inhibition was -0.659% (inactive). On to `CCC(=O)N1CCc2cc(Br)cc(S(=O)(=O)NCc3ccc(Cl)cc3)c21`, for which the max response, negative = inhibition is 5.32% (inactive).

With `COc1cccc(-n2c(=O)c3c(C)c(C(=O)N(C)C)sc3n(Cc3cccc(C)c3)c2=O)c1`, the max response, negative = inhibition is -4.38% (inactive). For the molecule `Fc1cccc(-n2ncc3c2ncn2nc(-c4ccccc4Cl)nc32)c1`, the max response, negative = inhibition is -11.9% (inactive).

Values taken from PubChem BioAssay AID1476 (National Center for Advancing Translational Sciences (NCATS), 2009).
